Reference: PubChem BioAssay AID686979 (National Center for Advancing Translational Sciences (NCATS), 2013)
The campaign covered roughly 420,000 compounds. About 50,000 (12%) were called active. Not shown: some 26% with an inconclusive outcome. The call rests on the fitted dose curve; in most records, active means well fitted inhibition curve with a large enough effect; inconclusive means small, poorly fitted or top-dose-only effect; inactive means flat fitted curve, though single readings scatter. For the sample, actives were picked, then their nearest neighbours and some compounds at random.
On the % scale 0 is the no-effect control and ±100 the full control effect; potency means the concentration at half of the fitted maximal effect.

Experiment: qHTS for Inhibitors of human tyrosyl-DNA phosphodiesterase 1 (TDP1): qHTS in cells in presence of CPT; further: nearly all actives have a fitted effect of over 55% in size
Conditions: chicken DT40 Tdp1-/-;hTDP1 cells + 20 nM CPT, ATP luminescence, 48 h; series mostly up to 46.2 µM; activity change, negative = growth inhibition: at the top concentration
In short: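 Cell growth measured by CellTiter-Glo luminescence after a minimum 48 h, 37 C compound exposure with 20 nM CPT in Tdp1-knockout DT40 cells stably expressing hTDP1, seeded 400/well; qHTS titration format.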
In the case of `CC=CCn1c(SCCCc2ccccc2)nc2c1c(=O)[nH]c(=O)n2C`, the Potency is reported as 20.6 µM (active).
For `O=C(NCc1cccnc1)c1nc(-c2cccs2)no1`, the “activity change, negative = growth inhibition” value was 14.9% (inactive).
For `COc1ccc2c(c1)C(=O)Nc1cc(Cl)ccc1N2`, the “activity change, negative = growth inhibition” value was 11.6% (inactive).
In the case of `O=S(=O)(c1cccs1)N1CCN(Cc2ccccc2)CC1`, the “activity change, negative = growth inhibition” value is reported as -12.6% (inactive).
For `CS(=O)(=O)c1cccc(-c2ccc3nncn3c2)c1`, the “activity change, negative = growth inhibition” value was 11.7% (inactive).
With `CC1CCN(S(=O)(=O)c2ccc3[nH]c(=O)ccc3c2)CC1` the “activity change, negative = growth inhibition” value was -2.79% (inactive).
For `O=C(c1ccc2c(c1)N(Cc1ccc(F)cc1)C(=O)CS2)N1CCOCC1`, the “activity change, negative = growth inhibition” value was -2.88% (inactive).
In the case of `COCc1c(C(=O)NC2CCCCC2)cnn1-c1nccc(-c2ccccc2OC)n1`, the activity change, negative = growth inhibition is reported as 5.12% [at 9.04 µM] (inactive).
With `COc1cc(NS(=O)(=O)c2ccc(NC(C)=O)cc2)cc(OC)c1` the Potency was 14.6 µM (active).
With `CC(C)(C)c1cc(C(=O)N/N=C/c2ccc([N+](=O)[O-])s2)n[nH]1` the Potency was 9.2 µM (active).
With `O=C(CCc1ccccc1)NCc1ccc2c(c1)CCN2C(=O)c1ccccc1` the Potency was 10.3 µM (active).
In the case of `N#Cc1c(NC(=O)CCCl)sc2c1CCCCC2`, the Potency is reported as 18.4 µM (active).
For `COc1ccc(CCNC(=O)Nc2ccc3c(c2)c(=O)n(C)n3C)cc1OC`, the “activity change, negative = growth inhibition” value was 0.818% (inactive).
With `CCN(CC)S(=O)(=O)c1cccc(C(=O)Nc2ccccc2)c1` the Potency was 20.6 µM (active).
For `Cc1ccc(CNC(=O)CCC(=O)N2Cc3ccccc3Oc3ncccc32)cc1`, the “activity change, negative = growth inhibition” value was -16.5% (inactive).
For `CCOC(=O)CNc1nc(Cl)nc(Nc2ccc(OC)cc2OC)n1`, the “activity change, negative = growth inhibition” value was -6.66% (inactive).
For `Cc1nnc(OCC(=O)NCCC2=CCCCC2)c2ccccc12`, the “activity change, negative = growth inhibition” value was 3.47% (inactive).
With `O=C(Nc1cc(-c2nc3ncccc3o2)ccc1Cl)c1ccco1` the “activity change, negative = growth inhibition” value was -10.8% (inactive).
For `COc1ccc(CN2CN(C(C)C)CSC2=S)cc1`, the Potency was 2.91 µM (active).
For `COc1cccc(C(c2c(O)cc(C)n(Cc3ccco3)c2=O)N2CCN(c3ccccc3)CC2)c1` (stereo not given), the “activity change, negative = growth inhibition” value was -10.4% (inactive).
For `COC(=O)Cn1cnc2scc(-c3ccc(C)c(C)c3)c2c1=O`, the “activity change, negative = growth inhibition” value was 7.8% (inactive).
For `CC(Sc1nc2c([nH]c3ccccc32)c(=O)n1C)c1ccccc1` (stereo not given), the Potency was 11.6 µM (active).
In the case of `CN=C1C=C/C(=N/N=c2\ccn(O)cc2C)C=C1C`, the “activity change, negative = growth inhibition” value is reported as 2.23% (inactive).
With `Cn1nc(-c2ccccc2)c(CO)c1Sc1ccccc1` the “activity change, negative = growth inhibition” value was 2.38% (inactive).
In the case of `CCCCC(O)(CCCC)C(=O)NN(C(=O)CCl)c1ccccc1`, the Potency is reported as 14.6 µM (active).
For `CC1(c2ccc(Cl)cc2)NC(=O)N(CC(=O)c2ccc3c(c2)OCO3)C1=O` (stereo not given), the “activity change, negative = growth inhibition” value was -26.1% (inactive).
For `COc1ccccc1-n1c(CNC(=O)c2ccccc2)nnc1SCC(=O)Nc1nnc(C)s1`, the “activity change, negative = growth inhibition” value was -16.9% (inactive).
In the case of `C=CCn1cc(C(=O)NCc2ccc(Cl)cc2)c(=O)c2cc(S(=O)(=O)N(CC)CC)ccc21`, the Potency is reported as 20.6 µM (active).
In the case of `Cc1nn(-c2ccccc2)c(Cl)c1/C=C/C(=O)c1ccc(O)cc1`, the “activity change, negative = growth inhibition” value is reported as -22.8% (inactive).
With `COc1cccc2c1OCC(CN1CCN(C3CCCCC3)C(CCO)C1)=C2` (stereo not given) the “activity change, negative = growth inhibition” value was 17.8% (inactive).
With `Cc1cc(-c2csc(N)n2)c(C)n1Cc1ccccc1` the “activity change, negative = growth inhibition” value was -21.8% (inactive).
With `COc1ccc(Br)cc1S(=O)(=O)N1CCN=C1C` the Potency was “inactive”.
In the case of `COc1ccc(C(=O)Nc2c(N)nc(SCC(=O)Nc3ccc(C(C)=O)cc3)[nH]c2=O)cc1`, the “activity change, negative = growth inhibition” value is reported as -4.08% (inactive).
For `O=C1c2ccccc2C(Nc2ccc3c(c2)OCCO3)N1Cc1ccco1` (stereo not given), the Potency was 20.6 µM (active).
With `CC(C)CC(O)C1CCN(C(=O)CCc2nnc(-c3ccc4c(c3)OCO4)o2)CC1` (stereo not given) the “activity change, negative = growth inhibition” value was -6.86% (inactive).
In the case of `COc1ccc(Nc2cc(C)nc(-n3nc(C)cc3C)n2)cc1`, the Potency is reported as 0.517 µM (active).
With `COc1ccc(-c2cc(C(=O)NC(C(=O)O)C(C)C)c(C)o2)cc1OC` (stereo not given) the “activity change, negative = growth inhibition” value was 6.13% (inactive).
For `O=C(CSC1CC(=O)N(CCc2ccccc2)C1=O)Nc1ccc(Cl)cc1` (stereo not given), the “activity change, negative = growth inhibition” value was -10.4% (inactive).
For `CC(C)c1nc(SCC(=O)NC(=O)NC(C)(C)C)n[nH]1`, the “activity change, negative = growth inhibition” value was -1.92% (inactive).
In the case of `CCC1SC(CC)C(=O)N(CC(=O)NC2CCCCC2)C1=O` (stereo not given), the “activity change, negative = growth inhibition” value is reported as 8.38% (inactive).
In the case of `COc1ccc(S(=O)(=O)N2CCCC(C(=O)N3CCN(C)CC3)C2)cc1C` (stereo not given), the “activity change, negative = growth inhibition” value is reported as -23.3% (inactive).
With `O=C(CNCCC1=CCCCC1)Nc1ccccc1N1CCCCCC1` the Potency was 20.6 µM (active).
For `CCOc1ccc(NC(=O)c2cc(S(=O)(=O)N3CCCC3)c[nH]2)cc1`, the “activity change, negative = growth inhibition” value was -13.5% (inactive).
For `CS(=O)(=O)Nc1cccc(C2=NN(S(=O)(=O)c3ccccc3)C(c3cccs3)C2)c1` (stereo not given), the “activity change, negative = growth inhibition” value was -5.61% (inactive).
For `CCOC(=O)N(Cc1ccccc1)C1CC1`, the “activity change, negative = growth inhibition” value was 0.287% (inactive).
In the case of `COc1cccc(-n2c(N)cc(=O)nc2SCC(=O)Nc2cc(C)on2)c1`, the “activity change, negative = growth inhibition” value is reported as -3.53% (inactive).
With `Cc1cc(NC(=O)CSc2ncc(C(=O)Nc3ccc(Cl)cc3)c(=O)n2C)no1` the “activity change, negative = growth inhibition” value was 3.91% (inactive).
In the case of `O=S(=O)(Nc1ccc(O)c2ccccc12)c1ccc(OC(F)(F)F)cc1`, the Potency is reported as 13 µM (active).
For `O=C(NCc1ccc2c(c1)OCO2)c1ccc(Cl)s1`, the “activity change, negative = growth inhibition” value was -3.29% (inactive).
For `Cc1ccc(S(=O)(=O)N2CCN(C(=O)c3cc(S(=O)(=O)N4CCOCC4)ccc3F)CC2)cc1`, the “activity change, negative = growth inhibition” value was -24.8% (inactive).
For `O=C(NCCc1nnc2ccc(SCC(=O)N3CCOCC3)nn12)c1ccccc1`, the “activity change, negative = growth inhibition” value was 19.8% (inactive).
For `O=C(CCNC(=O)c1ccc(Br)cc1)NCCCc1ccccc1`, the “activity change, negative = growth inhibition” value was -23.6% (inactive).
In the case of `CC(=O)Nc1ccc(NC(=O)CSc2nnc(COc3ccccc3C)n2CC2CCCO2)cc1` (stereo not given), the “activity change, negative = growth inhibition” value is reported as -5.96% (inactive).
In the case of `CC(=O)c1ccc(OCC(=O)N(C)C2CCS(=O)(=O)C2)cc1` (stereo not given), the “activity change, negative = growth inhibition” value is reported as 3.48% (inactive).
For `COc1ccc(N(C(=O)c2cccnc2)S(=O)(=O)c2ccc(OC)c(OC)c2)cc1`, the “activity change, negative = growth inhibition” value was -24.6% (inactive).
